# The sample as a whole holds a higher share of hits than the screen did.
# Pf Dd2 growth: qHTS Primary assay for Inhibitors of Plasmodium falciparum Dd2 growth in vitro; hit rate 4.3% among 120,000; AID 1347417, 2020; P. falciparum Dd2 growth, SYBR Green, 72 h; Potency, µM (series often up to 28.9 µM), inactives show at the top dose activity, negative = inhibition, usual class: inhibitors; active = well fitted inhibition curve with a large enough effect;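 also: plate controls were DMSO vehicle for no effect and reference drug for full effect; nearly all actives have a fitted effect of over 65% in size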
#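 Infected erythrocytes (Dd2, 0.3% parasitemia, 2.5% hematocrit final) are added to compound in RPMI-1640/Albumax II medium, grown 72 h at 37C in low oxygen, then lysed with saponin/Triton-X containing SYBR Green and read by fluorescence.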
# An asterisk follows results filed as active; i = inactive; [ ] = remark or other dose. Potency is read from the fitted curve at half-maximal effect.
SMILES,Pf Dd2 growth
COc1ccc(OC2CN(Cc3ccc(NC(C)=O)cc3)C2)cc1,-3%
Cc1ccc(C)c(N2CCN(S(=O)(=O)c3ccc4[nH]c5c(c4c3)CCCCC5)CC2)c1,8.9µM*
CC(=O)Nc1ccc(NC(=O)c2cc(-c3ccncc3)cn2Cc2ccccc2C)cc1,3.2µM*
COCc1noc([C@@H]2CC(F)(F)CN2C(=O)c2occc2C)n1,i
COc1ccccc1Cn1ccn(CC(=O)Nc2c(C)cc(C)cc2C)c(=O)c1=O,10%
Cc1cccc(C)c1-c1cc(C(=O)NC2CC2)c2cnn(C)c2n1,1%
CC1(C)[C@H](Cc2cc(COc3ccccc3)on2)C[C@@H]1NC(=O)Cc1ccccc1,-18%[44.1 µM]
Cc1ccc(Cl)cc1Nc1nn2c(=O)c3ccc(C(=O)Nc4ccc(F)cc4)cc3nc2s1,-5%
Cc1ccc(NC(=O)Cn2c(CCC(=O)O)ccc2-c2cccs2)cc1,7%
O=C(Nc1ccc(F)cc1)c1cc(-c2ccc[nH]2)n[nH]1,i
CCc1noc(-c2cn(C3CCN(C(=O)c4ccc(OC)c(F)c4)C3)nn2)n1 (stereo not drawn),22%
COc1cc(OC)cc(-c2nc3nc(C)c(CCC(=O)NCCC(C)C)c(C)n3n2)c1,43%
CN(C)C(=O)N1CCC2(CC1)CN(C(=O)CCc1c[nH]c3ccccc13)Cc1ccccc1O2,5µM*
Cc1nc2c(c(=O)[nH]1)CCN(C(=O)C1(C)CCc3c(C)c(O)c(C)c(C)c3O1)C2 (stereo not drawn),-20%
CN(C)c1ccc(-c2ccnc(N[C@H]3CO[C@H]4[C@@H]3OC[C@H]4OC(=O)NCc3ccccc3)n2)cc1,i
COc1ccc(F)c(CN2CCCC(O)(CN3CCC(C(C)C)CC3)C2=O)c1 (stereo not drawn),-10%
CS(=O)(=O)c1ccc(OC[C@H]2C[C@@H](NC(=O)c3cccnc3)[C@H](O)[C@@H]2O)cc1,i
O=C(NC1CCCC1)c1ccc2c(c1)N(Cc1ccc(C(F)(F)F)cc1)C(=O)c1ccccc1S2,13µM*
Cc1cc(-c2ccc(C)c(S(=O)(=O)N3CCCC(C)C3)c2)on1 (stereo not drawn),28%
COc1ccc(N2CCN(S(=O)(=O)c3cc(Br)cc4c3N(C(=O)C3CC3)CC4)CC2)cc1,i
Cc1cccc(C(=O)N2CCC(C(NC(=O)c3ccccc3)C(=O)N3CCCCC3)CC2)c1 (stereo not drawn),11µM*
COc1ccccc1N1CCCc2ncc(C(=O)N3CC[S+](=O)([O-])CC3)cc21,58%[44.1 µM]
CC(=O)NCCC(=O)N1Cc2ccccc2CC2(CCCN2CC2CCCCC2)C1 (stereo not drawn),8.9µM*
O=C1COCCN1C1CCN([S+](=O)([O-])c2ccccc2)CC1,29%
CCCNC(=O)c1ccc(-n2c(-c3ccccc3)cc3c2CCC(C)C3)cc1 (stereo not drawn),i
SMILES,Pf Dd2 growth
COc1cccc(C2Cn3nnc(-c4nc(-c5ccc(Cl)cc5)no4)c3CO2)c1 (stereo not drawn),i
Cc1cnc(C(=O)N2CCCC(c3nnc(Cn4cccn4)n3C)C2)cn1 (stereo not drawn),17%
O=C(NC[C@H]1OC[C@@H](NC2CCOCC2)[C@@H]1O)c1ccccc1,22%[44.1 µM]
Cc1nc(C)c(C(=O)N2CCC3(CC2)CC(N2CCCCC2)CCO3)s1 (stereo not drawn),5%
O=C1NC2(CCN(C(=O)c3ccccc3F)C2)N=C1c1ccncc1 (stereo not drawn),-22%
Cc1ccccc1Nc1sc(C(=O)c2ccc3c(c2)OCO3)c(N)c1S(=O)(=O)c1ccccc1,-17%
CCOC(=O)c1ccc(N2C(=O)c3n[nH]c(-c4cccs4)c3C2c2cccc(F)c2)cc1 (stereo not drawn),7.9µM*
CN1C(=O)CC(C(=O)O)C12CCN(Cc1cnc(CC3CCCC3)[nH]1)CC2 (stereo not drawn),10%
CCCn1c2ccccc2c2cnn(CC(=O)N3CCC(C)CC3)c(=O)c21,i
O=C(NC(c1ccccc1)c1ccccc1)c1cnc2c(c1)N(C(=O)Cc1ccc(O)cc1)CCC2,13µM*
CN1[C@@H](CCC(=O)N2CCc3ccccc32)CNC(=O)[C@@H]2[C@H]1CCN2Cc1ccccc1,i
Cc1ncccc1C(=O)N1CCn2c(nnc2[C@@H]2C[C@@H](O)CN2Cc2ccccc2)C1,-6%
O=C(NCCc1ccccc1)c1cnc2c(c1)N(C(=O)Cc1cccc(C(F)(F)F)c1)CCC2,i
COC(=O)[C@@H]1Cc2c([nH]c3ccccc23)[C@H]2C[C@H](NCc3cccs3)C[C@@H](c3ccccc3)N21,7.9µM*
COc1cccc(N2CCN(C(=O)c3cnn(-c4ccc(C)cc4C)c3C3CCN(C(=O)OC(C)(C)C)CC3)CC2)c1,6.3µM*
Cn1cc(CN2CCOC[C@H]2c2ncc(C(C)(C)C)[nH]2)c2ccccc21,10µM*
CCc1noc(-c2cn(C3CCN(C(=O)c4ccc(C)s4)CC3)nn2)n1,i
NC(=O)C1CCN(C(=O)c2ccc3c(c2)N(Cc2cccc(Cl)c2)C(=O)c2ccccc2S3(=O)=O)CC1,22%
COc1cc(OC)cc(-c2nc3nc(C)c(CCC(=O)Nc4cc(C)cc(C)c4)c(C)n3n2)c1,8.9µM*
Cc1cc2c(n1-c1ccc(C(=O)NCc3cccc(Br)c3)cc1)CCC(C)C2 (stereo not drawn),11µM*
COc1ccc(-c2cn3c(n2)N(C(=O)Cn2ccnc2)CCC3)cc1,6%
O=C(Cc1c(F)cccc1Cl)N1CCC(c2noc(COc3ccc(F)cc3)n2)CC1,i
COc1ccc(S(=O)(=O)c2c(Nc3ccc(C)cc3C)sc(C(=O)c3ccc(F)cc3)c2N)cc1,11µM*
CCOc1ccccc1C(=O)N[C@@H]1CN(Cc2ccncc2)C[C@H]1CN(C)C,5µM*
O=C(c1ccccc1)N1CCC2(CC1)N=C(c1cccc(Br)c1)NO2,i
SMILES,Pf Dd2 growth
COC[C@@H]1CN(Cc2cc(F)c(F)c(F)c2)C[C@H]1C(=O)NC1CC1,-16%
O=C(CO)N1CCCC(N2CCN(c3cccc(C(F)(F)F)c3)CC2)C1 (stereo not drawn),-1%
O=C1N(C2CCOCC2)C[C@H]2CN(Cc3cccc(Cl)c3)CCN12,i
O=C(Nc1cccnc1)N1CCOC[C@H](Oc2ccc(C(F)(F)F)cc2)C1,-20%[44.1 µM]
COC[C@@H]1CN(C(=O)c2ccc(C)[nH]c2=O)C[C@H]1c1ccncc1,43%
COc1ccc(-n2nc(C(=O)N(C)c3cc(C)ccc3C)c3c4ccccc4n(C)c3c2=O)cc1Cl,22%
F[C@@H]1CN(Cc2ccc3c(c2)OCCO3)C[C@@H]1OCc1nc2ccccc2[nH]1,i
COc1ccc(C(=O)N2CCOCC(O)(CN3CCCC3)C2)c(OC)c1 (stereo not drawn),10%
CCO[C@H]1CN(Cc2cnc(SCc3ccccc3)nc2)C[C@@H]1O,-18%
O=C(NC1CC1)[C@@H]1C[C@H](Oc2cccnc2)CN1C(=O)Cc1cccc(F)c1,15%
O=C(C1CCC(CNS(=O)(=O)c2cccs2)CC1)N1CCN(c2ccc(Cl)cc2)CC1 (stereo not drawn),13µM*
Cn1c(=O)n(C)c2cc(S(=O)(=O)NCC3(O)CCCNCC3)ccc21 (stereo not drawn),-9%
Cc1nn(-c2ccc(C(C)(C)C)cc2)c(C)c1[C@@H]1C=C[C@@H](NC(=O)CC2(CC(=O)O)CCCC2)C1,4%
COc1ccc(C2=C(C(C)=O)Sc3nnc(-c4ccc(C)cc4)n3N2C(C)=O)cc1OC,2.5µM*
COc1ccc(-c2ccc3ccccc3n2)c(OC)c1OC,-25%
CCC1(N2CCN(C(=O)c3ccc(Cl)s3)CC2)CCN(S(C)(=O)=O)C1 (stereo not drawn),-26%
O=C(N1CCC2(CC1)CN(c1ccncn1)CC2CO)C1(c2ccccc2)CC1 (stereo not drawn),-31%
CCCNC(=O)O[C@@H]1CC[C@]2(C)C(CC[C@@H](O)[C@H]2CC(=O)NCc2ccc(F)cc2)[C@]1(C)CO (stereo partly drawn),i
CC1=C[C@@H](CNS(=O)(=O)c2cccc(C#N)c2)[C@H](C(C)C)C[C@H]1CC(=O)Nc1ccccn1,-21%
CC1CCCN(CCCNC(=O)c2ccc3c(c2)N(Cc2ccc(Cl)cc2)C(=O)c2ccccc2S3(=O)=O)C1 (stereo not drawn),i
COc1ccc(CN2Cc3[nH]nc(-c4cccnc4OC)c3CC2=O)cc1,20%[44.1 µM]
COC(=O)c1c(NC(=O)c2ccc(C(C)(C)C)cc2)sc2c1CCC(C)C2 (stereo not drawn),30%
